Values joined by “and” are separate entries in the source; they are usually repeats but may differ in a detail not shown here. Equal entries are not always repeated. More than one record can exist for a structure, and the calls need not agree. Active and inactive are the calls of the source. Rule for the calls: active = hit-call score of the fitted dose curve at least 0.9, where 1 is the maximum; inactive = score below 0.9.
What was measured:
[1] = read-out: C-C motif chemokine 2 (Homo sapiens) (UniProt P13500); assay: BSK_KF3CT_MCP1: BioMAP Diversity Plus: KF3CT Assay for Monocyte Chemoattractant Protein 1 (MCP1/CCL2) Biomarker Activity (AID 2283073); conditions: primary human keratinocytes with fibroblasts; actives raise or lower the signal
Summary of the method: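 ELISA read-out of MCP-1, 24 h post-dose, in primary human skin keratinocytes co-cultured with fibroblasts. Parallel SRB staining monitors cytotoxicity; changes fitted both directions relative to DMSO.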

[2] = read-out: Matrix Metallopeptidase 9 (MMP9), MMP9 (gene 4318); assay: BSK_KF3CT_MMP9: BioMAP Diversity Plus: KF3CT Assay for Matrix Metallopeptidase 9 (MMP9) Biomarker Activity (AID 2283074); conditions: primary human keratinocytes with fibroblasts; actives raise or lower the signal;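 for AC50: MMP9 protein level quantified by ELISA in the co-culture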
Summary of the method: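 Human keratinocyte/foreskin fibroblast co-culture; compound added; 24 h; MMP-9 by ELISA; bidirectional fit vs DMSO baseline.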

[3] = read-out: urokinase plasminogen activator (uPA), PLAU (gene 5328); assay: BSK_KF3CT_uPA: BioMAP Diversity Plus: KF3CT Assay for urokinase plasminogen activator (uPA) Biomarker Activity (AID 2283075); conditions: primary human keratinocytes with fibroblasts; actives raise or lower the signal
Summary of the method: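 ELISA readout of uPA, analyzed for signal gain or loss relative to DMSO, from a human primary keratinocyte–foreskin fibroblast co-culture measured 24 h after chemical treatment.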

CD40, CD40 (gene 958) [4] = assay: BSK_LPS_CD40: BioMAP Diversity Plus: LPS Assay for CD40 Biomarker Activity (AID 2283076); conditions: primary human HUVEC with PBMC; actives raise or lower the signal
Summary of the method: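 In the LPS system of human endothelial cells with peripheral blood mononuclear cells, CD40 levels were read by ELISA 24 h post-treatment. Signal changes in either direction were fitted against the DMSO baseline, with parallel SRB protein staining.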

[5] = read-out: E-selectin (Homo sapiens) (UniProt P16581); assay: BSK_LPS_Eselectin: BioMAP Diversity Plus: LPS Assay for Eselectin Biomarker Activity (AID 2283077); conditions: primary human HUVEC with PBMC; actives raise or lower the signal
Summary of the method: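 E-selectin ELISA on LPS-stimulated endothelial cell/PBMC co-cultures, read 24 h post-treatment; gains and losses fitted against DMSO. Parallel SRB staining (0.1% SRB after 10% TCA fixation, 560 nm) flags overt cytotoxicity.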

[6] = read-out: Interleukin-8 (IL8), CXCL8 (gene 3576); assay: BSK_LPS_IL8: BioMAP Diversity Plus: LPS Assay for Interleukin-8 (IL8) Biomarker Activity (AID 2283078); conditions: primary human HUVEC with PBMC; actives raise or lower the signal
Summary of the method: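 ELISA read-out of IL-8 after 24 h chemical treatment of LPS-activated endothelial/PBMC human primary co-cultures. Changes either up or down relative to DMSO; overt cytotoxicity checked by sulforhodamine B staining in parallel wells.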

[7] = BSK_LPS_SRB: Viability Assessment in the BioMAP Diversity Plus: LPS Assay (AID 2283079); conditions: primary human HUVEC with PBMC;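 note: total protein by sulforhodamine B absorbance as a cytotoxicity measure; measured one day after compound addition; fitted in both directions against DMSO so loss or gain of signal counts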
Summary of the method: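 SRB viability endpoint: cells fixed with 10% TCA, stained with 0.1% SRB, read at 560 nm, 24 h post-dose. HUVEC/PBMC co-culture; signal change in either direction scored relative to DMSO.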

[8] = read-out: Interleukin-1 alpha (IL1a), IL1A (gene 3552); assay: BSK_LPS_IL1a: BioMAP Diversity Plus: LPS Assay for Interleukin-1 alpha (IL1a) Biomarker Activity (AID 2283080); conditions: primary human HUVEC with PBMC; actives raise or lower the signal
Summary of the method: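 Readout is IL-1a level by ELISA, 24 h post-dose, fitted as gain or loss relative to DMSO. System: LPS-activated human primary co-culture of vascular endothelium and peripheral blood mononuclear cells, with parallel SRB total-protein cytotoxicity.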

[9] = read-out: Monocyte Chemoattractant Protein-1 (MCP1), CCL2 (gene 6347); assay: BSK_LPS_MCP1: BioMAP Diversity Plus: LPS Assay for Monocyte Chemoattractant Protein-1 (MCP1) Biomarker Activity (AID 2283081); conditions: primary human HUVEC with PBMC; actives raise or lower the signal;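 for AC50: secreted MCP-1 protein quantified by ELISA in culture supernatant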
Summary of the method: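 Secreted MCP-1 read by ELISA at 24 h post-dosing in an LPS-activated co-culture of endothelial cells with peripheral blood mononuclear cells. Fits run in both directions, DMSO as baseline; parallel SRB staining tracks overt cytotoxicity.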

[10] = BSK_LPS_PGE2: BioMAP Diversity Plus: LPS Assay for Prostaglandin E2 (PGE2) Biomarker Activity (AID 2283082); conditions: primary human HUVEC with PBMC; actives raise or lower the signal
Summary of the method: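 LPS-activated HUVEC/PBMC co-culture; cmpd dosed, 24 h; PGE2 by ELISA; bidirectional fit vs DMSO; SRB (0.1%, TCA-fixed, 560 nm) in parallel plates for overt cytotox.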

[11] = read-out: Macrophage colony-stimulating factor (MCSF), CSF1 (gene 1435); assay: BSK_LPS_MCSF: BioMAP Diversity Plus: LPS Assay for Macrophage colony-stimulating factor (MCSF) Biomarker Activity (AID 2283083); conditions: primary human HUVEC with PBMC; actives raise or lower the signal
Summary of the method: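 Bidirectional fitting against DMSO was applied to M-CSF levels read by ELISA at 24 h post-dose. The system pairs human umbilical vein endothelium with peripheral blood mononuclear cells; parallel SRB staining tracked cytotoxicity.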

[12] = read-out: Tissue Factor, F3 (gene 2152); assay: BSK_LPS_TissueFactor: BioMAP Diversity Plus: LPS Assay for Tissue Factor Biomarker Activity (AID 2283084); conditions: primary human HUVEC with PBMC; actives raise or lower the signal
Summary of the method: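 Compound was added to an endothelial cell/PBMC co-culture, and after 24 h tissue factor (CD142) was read by ELISA. Gain or loss of signal was fitted against a DMSO baseline, and parallel SRB staining (560 nm) tracked overt cytotoxicity.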

[13] = read-out: Tumor necrosis factor (Homo sapiens) (UniProt P01375); assay: BSK_LPS_TNFa: BioMAP Diversity Plus: LPS Assay for Tumour Necrosis Factor alpha (TNFa) Biomarker Activity (AID 2283085); conditions: primary human HUVEC with PBMC; actives raise or lower the signal;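 for AC50: TNFa protein level quantified by ELISA in the co-culture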
Summary of the method: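 Read-out is ELISA of TNFa in primary human endothelial cell–PBMC co-cultures at 24 h after compound. Activity in either direction was fitted against DMSO.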

[14] = read-out: Vascular cell adhesion molecule 1 (VCAM1), VCAM1 (gene 7412); assay: BSK_LPS_VCAM1: BioMAP Diversity Plus: LPS Assay for Vascular cell adhesion molecule 1 (VCAM1) Biomarker Activity (AID 2283086); conditions: primary human HUVEC with PBMC; actives raise or lower the signal
Summary of the method: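 HUVEC + PBMC co-culture, LPS system; compound 24 h; VCAM-1 by ELISA; bidirectional fit vs DMSO control; parallel SRB (0.1%, TCA-fixed, 560 nm) for cytotoxicity.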

CD38, CD38 (gene 952) = assay: BSK_SAg_CD38: BioMAP Diversity Plus: SAg Assay for CD38 Biomarker Activity (AID 2283087); conditions: primary human HUVEC with PBMC; actives raise or lower the signal
Summary of the method: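 Human HUVEC plus PBMC co-culture stimulated with superantigen; CD38 measured by ELISA 24 h after chemical dosing. Fluorescence read-out, bidirectional fit against DMSO; cytotoxicity tracked in parallel by SRB and Alamar Blue.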

CD40, CD40 (gene 958) [15] = assay: BSK_SAg_CD40: BioMAP Diversity Plus: SAg Assay for CD40 Biomarker Activity (AID 2283088); conditions: primary human HUVEC with PBMC; actives raise or lower the signal
Summary of the method: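 CD40 is measured by fluorescence ELISA in an endothelial/PBMC primary human co-culture at 24 h post-dose. Fitting is bidirectional, DMSO baseline. Parallel SRB staining (560 nm) flags cytotoxicity.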

CD69, CD69 (gene 969) = assay: BSK_SAg_CD69: BioMAP Diversity Plus: SAg Assay for CD69 Biomarker Activity (AID 2283089); conditions: primary human HUVEC with PBMC; actives raise or lower the signal;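 for AC50: cell surface CD69 protein quantified by ELISA with fluorescence detection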
Summary of the method: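 Primary human vascular co-culture (umbilical vein endothelium with peripheral blood mononuclear cells) exposed to test chemical for 24 h. CD69 levels quantified by fluorescence ELISA; DMSO served as negative control for bidirectional fitting.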

[16] = read-out: E-selectin (Homo sapiens) (UniProt P16581); assay: BSK_SAg_Eselectin: BioMAP Diversity Plus: SAg Assay for Eselectin Biomarker Activity (AID 2283091); conditions: primary human HUVEC with PBMC; actives raise or lower the signal
Summary of the method: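 Cell-surface E-selectin is read by ELISA at 24 h in the SAg co-culture of HUVEC and PBMC. Curves are fitted in both directions relative to DMSO. Parallel SRB total-protein staining tracks overt toxicity.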

[17] = read-out: Transforming growth factor beta 1 (TGFb1), TGFB1 (gene 7040); assay: BSK_KF3CT_TGFb1: BioMAP Diversity Plus: KF3CT Assay for Transforming growth factor beta 1 (TGFb1) Biomarker Activity (AID 2283072); conditions: primary human keratinocytes with fibroblasts; actives raise or lower the signal
Summary of the method: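 Primary human skin cells (keratinocytes, foreskin fibroblasts) were co-cultured, exposed to test chemical and sampled at 24 h. TGF-b1 levels were measured by ELISA and fitted bidirectionally relative to DMSO.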

Measured: AC50

Tumor necrosis factor (Homo sapiens), sequence (P01375 whole entry, looked up): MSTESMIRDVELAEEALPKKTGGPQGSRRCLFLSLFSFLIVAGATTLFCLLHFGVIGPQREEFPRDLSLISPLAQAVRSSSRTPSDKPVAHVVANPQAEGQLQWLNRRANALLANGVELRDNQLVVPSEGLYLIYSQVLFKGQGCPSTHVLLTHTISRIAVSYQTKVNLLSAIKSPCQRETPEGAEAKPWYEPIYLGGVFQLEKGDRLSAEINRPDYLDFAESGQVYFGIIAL
E-selectin (Homo sapiens), sequence (P16581 whole entry, looked up): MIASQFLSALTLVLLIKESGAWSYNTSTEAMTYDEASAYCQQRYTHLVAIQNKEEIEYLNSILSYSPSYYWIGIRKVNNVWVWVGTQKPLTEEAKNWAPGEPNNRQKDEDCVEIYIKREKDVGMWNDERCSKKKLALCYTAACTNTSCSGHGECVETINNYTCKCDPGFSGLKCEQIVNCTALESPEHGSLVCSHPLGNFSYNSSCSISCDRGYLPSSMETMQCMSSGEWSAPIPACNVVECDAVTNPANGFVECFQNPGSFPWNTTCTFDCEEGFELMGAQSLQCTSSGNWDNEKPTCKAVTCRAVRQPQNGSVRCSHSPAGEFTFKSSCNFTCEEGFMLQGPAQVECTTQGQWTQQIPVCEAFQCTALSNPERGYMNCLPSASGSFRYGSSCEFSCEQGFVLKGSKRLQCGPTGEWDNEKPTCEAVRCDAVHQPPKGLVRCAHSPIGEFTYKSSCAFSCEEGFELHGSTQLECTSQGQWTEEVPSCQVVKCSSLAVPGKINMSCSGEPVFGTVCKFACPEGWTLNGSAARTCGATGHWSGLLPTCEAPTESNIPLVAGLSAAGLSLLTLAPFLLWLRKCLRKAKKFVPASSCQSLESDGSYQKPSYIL

O=S(=O)(O)C(F)(F)C(F)(F)C(F)(F)C(F)(F)C(F)(F)C(F)(F)C(F)(F)C(F)(F)C(F)(F)C(F)(F)F
inactive: [1] | [3] | [7] | [8] | [9] | [10] | [11] | [12] | [14] | CD38, CD38 (gene 952) | CD69, CD69 (gene 969) | [16]
active: [2] 11.9 µM and 5.3 µM | CD40, CD40 (gene 958) [4] 13.3 µM and 16.5 µM | [5] 24.7 µM and 768 nM | [6] 23.4 µM and 20.3 µM | [8] 19.4 µM | [9] 6.6 µM | [12] 13.3 µM | [13] 8.87 µM and 13.3 µM | CD40, CD40 (gene 958) [15] 13.3 µM and 7.42 µM | [16] 7.15 µM

NC(=NCCCCCCN=C(N)/N=C(\N)Nc1ccc(Cl)cc1)/N=C(\N)Nc1ccc(Cl)cc1
inactive: [10]
active: [17] 2.35 µM | [1] 6.01 µM | [2] 2.67 µM | [3] 4.99 µM | CD40, CD40 (gene 958) [4] 5.33 µM | [6] 2.36 µM | [7] 5.33 µM | [8] 4.94 µM | [9] 4.95 µM | [11] 4.92 µM | [12] 4.98 µM | [13] 20.5 µM | [14] 6.08 µM | CD38, CD38 (gene 952) 8.71 µM | CD40, CD40 (gene 958) [15] 5.1 µM | CD69, CD69 (gene 969) 7.57 µM | [16] 5.02 µM

CC1=NN(c2ccccc2)C(=O)C1
inactive: all assays above
